# In all, about 410,000 compounds went through this assay and about 820 (0.2%) were called active. Inconclusive results (about 2%) are left out. The list comes from a sample in which actives are over-represented; it also holds similar structures and randomly drawn compounds. Unmarked numbers belong to inactive results. Calls follow the shape of the dose curve; as a rule, active = well fitted activation curve with a large enough effect; inconclusive = small, poorly fitted or top-dose-only effect; inactive = flat fitted curve, though single readings scatter; cell line not stated here.
# Test: A Quantitative High throughput Screen to Identify Chemical Modulators of PINK1 Expression; also: nearly all actives have a fitted effect of over 65% in size; as to activation (PINK1 increase): % of control where 0% means no effect
# Settings: PINK1 immunofluorescence, high-content cytometry, 24 h; series mostly up to 76.6 µM; activation (PINK1 increase): at the top concentration
# Procedure, shortened: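 Cells are seeded, rested 12 hours, then given compound at five concentrations or DMSO for 24 hours. After fixation, blocking and antibody staining, PINK1 amount and mitochondrial localization are scored; CCCP serves as control.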
# Potency is read from the fitted curve at half-maximal effect.
Compound,activation (PINK1 increase),Potency
CCC(=O)Nc1cccc(NC(=O)CSc2nnc(-c3ccc(NS(C)(=O)=O)cc3)n2C)c1,-1.24%,–
CCCCN(C)S(=O)(=O)c1ccc(C(=O)Nc2sc3c(c2C(N)=O)CC(C)(C)NC3(C)C)cc1,-2.36%,–
CC(C)(C)c1ccc(C(=O)C[n+]2cccc3cc(Cl)ccc32)cc1,5.06%,–
C=CCn1c(C)cc(C2=NNC(=NCC)SC2)c1C,0.36%,–
CCOC(=O)c1c(NC(=O)/C=C/c2ccc(OC)cc2)sc2c1CCC(C)C2 (stereo not drawn),0.453%,–
CC1(C(=O)NCCc2c[nH]c3ccccc23)C=CC2(CCCCC2)N1C(=O)c1ccccc1 (stereo not drawn),-0.269%,–
CCc1nc2cc(C(=O)NCC3CCS(=O)(=O)C3)cc(NC(=O)c3ccccc3OC)c2n1C (stereo not drawn),0.746%,–
COC(=O)c1c(OCc2ccc(F)cc2)cc(=O)n2c1CCN(Cc1ccc3cccnc3c1)CC2,0.408%,–
COC(=O)c1sc(NC(=O)c2csc3c2CCCC3)nc1C,–,10 µM (active)
CCCc1cc(=S)n2c([nH]c3ccccc32)c1C#N,–,28.2 µM (active)
OCC1CCCN(c2nc3cc4c(cc3cc2CNCc2cccs2)OCO4)C1 (stereo not drawn),-0.93%,–
C(=Nc1ccc(/C=C/c2ccnc3ccccc23)cc1)Nc1ccc(/C=C/c2ccnc3ccccc23)cc1,-0.124%,–
Cc1cnc(C(=O)N2CCOc3ccc(CN4CCCC(C(=O)c5cccnc5)C4)cc3C2)[nH]1 (stereo not drawn),-0.535%,–
CC(=O)Nc1ccccc1-c1nc(CNC(=O)c2ccc(Cl)cc2)c(C)o1,0.266%,–
Cc1ccc(C)c(NC(=S)NCC(c2cccnc2)N2CCOCC2)c1 (stereo not drawn),-1.64%,–
COc1cc2nc(N3CCCN(C)CC3)nc(NC(C)C)c2cc1OC,2.45%,–
CN(C)c1ccc(/C=C2\C=Cc3ccccc32)cc1Br,2.66%,–
N#Cc1ccc(C(=O)Nc2nc(-c3cccs3)c(C(=O)C(F)(F)F)s2)cc1,–,6.31 µM (active)
Cc1ccc(NC(=O)CCCNC(=O)c2ccc(Cl)cc2)cc1S(=O)(=O)N1CCCCC1,2.17%,–
Cc1ncc2c(c1CNS(=O)(=O)N(C)C)CCN(C(=O)c1ccccc1F)C2,-0.0214%,–

Compound,activation (PINK1 increase),Potency
COc1ccc(S(=O)(=O)N2CCC(C(=O)NCc3ccco3)CC2)cc1C,-0.254%,–
O=C(NCCN1CCOCC1)c1cnn(-c2nccc(-c3cccs3)n2)c1C1CC1,1.85%,–
COc1ccc(CN(C)CCn2cc(C(=O)N3CCSCC3)nn2)cc1C,-0.0428%,–
COc1cc(-c2cccnc2)cc2c1OCCN(C(=O)Cc1csc(C)n1)C2,0.58%,–
COCc1c(C(=O)NC2CCCCC2)cnn1-c1nccc(-c2ccccc2OC)n1,0.512%,–
Cn1nccc1C(=O)NCC1CCC2(CCN(Cc3c(O)ccc4ccccc34)CC2)O1 (stereo not drawn),-0.145%,–
Cc1ccc(NC(=O)CCC(=O)N2CCC(c3ccccc3)=N2)cc1S(=O)(=O)N1CCCCC1,–,11.2 µM (active)
Cc1cc(C)c(S(=O)(=O)NCCCN2CCOCC2)cc1Br,-1.42% [at 38.3 µM],–
CC(C)Cc1cc(C(=O)Nc2cc(Br)ccc2O)no1,–,44.7 µM (active)
O=c1c(-c2ccc(F)cc2)nc2cnc(N3CCOCC3)nc2n1-c1ccccc1,0.858%,–
COc1ccc(C(F)(F)F)cc1NC(=O)c1sc2nc(-c3cccs3)ccc2c1N,16.7%,–
COCC(=O)Nc1cc(C(=O)N2CCCC(c3ccccc3)CC2)c2c(c1)nc(-c1ccncc1)n2C (stereo not drawn),-0.433%,–
Cc1cc(-c2ccnc(-n3ncc(C(=O)NC(C)(C)CO)c3C3CC3)n2)c(C)s1,0.0821%,–
O=C(Nc1ccc2ccccc2c1)Nc1ccc2snnc2c1,–,44.7 µM (active)
CCc1cccc(NC(=S)N(CCN(C)C)C2CCN(C(C)C)CC2)c1,-1.23%,–
COc1ccc2c(c1)NC(=O)C2CC(=O)N1CCOc2c(cc(-c3cnc4ccccc4c3)cc2OC)C1 (stereo not drawn),1.57%,–
Cc1ccc(-c2ccnc(-n3ncc(C(=O)N(C)Cc4cccc5ncccc45)c3C3CC3)n2)o1,0.511%,–
COc1ccccc1CNC(=O)C1CCN(C(=O)[C@@H]2Cc3ccccc3CN2)CC1,-0.408%,–
CCCCn1c(SCC(=O)NCCc2ccc(OC)c(OC)c2)nc2c1c(=O)n(C)c(=O)n2C,–,3.98 µM (active)
Cc1ccc(NC(=O)COC(=O)C2CC2)cc1S(=O)(=O)N1CCOCC1,0.894%,–

Compound,activation (PINK1 increase),Potency
Cc1cc(C)cc(CN2CCc3nnc(C(NS(C)(=O)=O)C(C)C)n3CC2)c1 (stereo not drawn),-0.82%,–
COCCN1CCN(C(=O)c2sc3ncnc(NCC4CCCO4)c3c2C)CC1 (stereo not drawn),0.389%,–
COc1ccc(C)cc1N1C(=O)[C@@H]2C[C@H]1CN2Cc1cccc(OC)c1O,0.987%,–
CN(c1ccc2nc3ccccc3c(=O)n2n1)C1CCCCC1,0.372%,–
COc1ccccc1CNC(=O)C1CCN(c2nc3ccccc3o2)CC1,–,2.82 µM (active)
CC(C)(C(=O)NO)c1ccccc1,0.961%,–
COc1ccccc1C(=O)N[C@@H]1c2ccccc2C2(CCN(Cc3nc(C(C)C)cs3)CC2)[C@H]1O,-1.21%,–
C(=Nc1ccc(/C=C/c2ccnc3ccccc23)cc1)c1cc2c3c(c1)CCCN3CCC2,-0.851%,–
CCCS(=O)(=O)NCc1c(C)ncc2c1CCN(C(=O)c1ccc(F)c(F)c1)C2,0.24%,–
COc1ccc2oc(=O)c(-c3cn4c(n3)sc3cc(OC)ccc34)cc2c1,2.47%,–
CCOc1ccc(S(=O)(=O)N2CCN(C(=S)NCC3CCCO3)CC2)cc1 (stereo not drawn),1.31%,–
Cc1ccc(C)c(NC(=O)C2CC(=O)N(C(C)C)C2)c1 (stereo not drawn),1.52%,–
C[C@@H]1CN(Cc2ccc3c(c2)CN(Cc2ccc(Oc4ncccn4)cc2)CCO3)C[C@H](C)O1,0.0196%,–
O=C(Nc1nnc(S(=O)(=O)N2CCCc3ccccc32)s1)c1cccc(F)c1,2.55%,–
CCN1CC=C2C(C#N)=C(N)C(C#N)(C#N)[C@H](c3ccoc3)[C@H]2C1,–,39.8 µM (active)
Cc1cnc(C)c(-c2cc(F)c3c(c2)CC(CNC(=O)c2cccc(Cn4cccn4)c2)O3)n1 (stereo not drawn),0.0853%,–
O=C(CNS(=O)(=O)c1ccc2ccccc2c1)Nc1ccc(F)c(F)c1F,6.76%,–
Cc1cccc(CNC(=O)c2cnn(-c3nccc(-c4ccccc4F)n3)c2C2CC2)n1,-0.292%,–

# — PubChem BioAssay AID624263 (National Center for Advancing Translational Sciences (NCATS), 2012)
